Reference: PubChem BioAssay (NCI)
About 83,000 compounds went through this panel and 20% of them were active in at least one assay; those are over-represented in the sample as a whole.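 Growth was measured after 48 h exposure to one concentration of compound in 96-well plates. Values under 10 count as active.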 A number with no mark means an inactive call. Active and inactive are the calls of the source.

These compounds were tested on RXF 393 renal (assay: NCI-60 one-dose screen, 48 h (100 = growth as untreated, 0 = no growth, -100 = all killed)). Details: 10 µM unless noted.

Row | SMILES | growth
1 | COc1cc2nc(C(=O)N3CCCCC3)cc(Nc3ccccc3)c2cc1OC | 101%
2 | CCCOC(=O)c1ccc([N+](=O)[O-])o1 | 109%
3 | COc1ccccc1S(=O)(=O)Nc1ccc2c3c(cc(-c4ccoc4)nc13)C(=O)N2C | 85.3%
4 | OCc1cnccc1NC12CC3CC(CC(C3)C1)C2 | 99.9%
5 | CC(=O)c1cc2c(c(O)c1C)C(=O)C(=O)c1c(O)cccc1-2 | -90.2% (active)
6 | Cc1ccc2oc(=O)cc(C3C(C#N)=C(N)Oc4c3ccc3ccccc43)c2c1 (stereo not drawn) | 79.2%
7 | COc1ccc(-c2coc3c(CO)c(O)ccc3c2=O)cc1 | -27.4% (active)
8 | CCOc1ccccc1C(=O)N1CCN(c2cc(Cl)cc(Cl)c2)CC1 | 40.9%
9 | CCCCNC(=O)Oc1ccc(/C(=C(/CC)Cc2ccccc2)c2ccc(OCCCN(C)C)cc2)cc1 | 70.7%
10 | C=C1C(=O)O[C@H]2[C@H]1CC/C(COC(=O)c1ccc(C#N)cc1)=C\CC[C@@]1(C)O[C@@H]21 | -47.7% (active)
11 | O=C(Nc1ccc(F)cc1)Nc1ccc(Br)c(C(F)(F)F)c1 | 26.8%
12 | CCn1c(SC)nnc1-c1cc2c([nH]c3ccccc32)c(-c2cccc(O)c2)n1 | -32.9% (active)
13 | COc1ccccc1S(=O)(=O)Nc1ccc2c3c(cc(-c4cnn(C5CC5)c4)nc13)C(=O)N2C | 89.8%
14 | Nc1nc(Nc2ccc(OCc3cccc(F)c3)cc2)c2c(n1)[nH]c1ccc(O)cc12 | -76% (active)
15 | CCn1c(SCC(=O)c2ccc(Br)cc2)nnc1-c1cc2c([nH]c3ccccc32)c(-c2cccc(O)c2)n1 | 1.81% (active)
16 | O=C(Cn1c2ccccc2c2ccncc21)N/N=C/c1c[nH]c2ccccc12 | 49.2%
17 | CC(=O)c1cc2c(N)c(C(=O)Nc3cccc(Cl)c3)sc2nc1C | 79.7%
18 | S=c1[nH]nc(Cn2c3ccccc3c3ccncc32)o1 | 112%
19 | COc1ccccc1S(=O)(=O)Nc1ccc2c3c(cc(-c4cnn(C)c4)nc13)C(=O)N2C | 40.2%
20 | CCNC(=O)Oc1ccc(/C(=C(/CC)Cc2ccccc2)c2ccc(OCCN3CCOCC3)cc2)cc1 | 42.7%

Row | SMILES | growth
21 | COc1ccc(-c2cc3ccc(N(C)C)cc3nc2N)c(F)c1 | 32.4%
22 | C=C1C(=O)O[C@H]2[C@H]1CC/C(COC(=O)c1ccc(Br)cc1)=C\CC[C@@]1(C)O[C@@H]21 | -86% (active)
23 | CC(=O)O[C@@H]1[C@@H](OC(C)=O)[C@H](OC(C)=O)CO[C@H]1Nc1cccc2ccccc12 | 105%
24 | COc1ccc(C2CC(c3cc(Cl)c(C)cc3OC)=NN2c2ccc(S(N)(=O)=O)cc2)cc1OC (stereo not drawn) | 77.7%
25 | C=C1C(=O)O[C@H]2[C@H]1CC/C(COC(=O)c1cc(OC)c(OC)c(OC)c1)=C\CC[C@@]1(C)O[C@@H]21 | -87.8% (active)
26 | O=C(CNc1cccnc1)Nc1ccc(C(=O)/C=C/c2ccc(Cl)cc2)cc1 | 98.8%
27 | C/C(=N/NC(=O)Cn1c2ccccc2c2ccncc21)c1cccs1 | 98.7%
28 | COc1ccc(/C=N/C2=NNC(C)(c3ccccc3O)N2C(Cc2c[nH]c3ccccc23)C(=O)O)cc1 (stereo not drawn) | 35.5%
29 | O=C(Nc1ccc(Cl)c(Cl)c1)Nc1ccc(Cl)c([N+](=O)[O-])c1 | -11.8% (active)
30 | COc1ccc(C(=O)Cn2cnc3c(Nc4cc(C(=O)Nc5ccc(N6CCN(CCO)CC6)cc5)ccc4C)ncnc32)cc1 | 113%
31 | O=[N+]([O-])c1ccc(NS(=O)(=O)c2ccccc2)c2ccccc12 | 41.6%
32 | FC(F)(F)c1cn(CCN2CCOCC2)c2ncnc(Cl)c12 | 82.9%
33 | CN1C(=O)C2(SCC(C(=O)NCC(=O)OC(C)(C)C)N2C(=O)C2CCCCC2)c2ccccc21 (stereo not drawn) | 105%
34 | C=C1C(=O)O[C@H]2[C@H]1CC/C(COC(=O)c1cccc3ccccc13)=C\CC[C@@]1(C)O[C@@H]21 | -89.6% (active)
35 | C=C1C(=O)O[C@H]2[C@H]1CC/C(COC(=O)c1ccc(Cl)nc1)=C\CC[C@@]1(C)O[C@@H]21 | -73.1% (active)
36 | CCOc1cccc(Nc2nc(N)nc3[nH]c4ccc(O)cc4c23)c1 | 43%
37 | Cc1ccc2c(C3C(C#N)=C(N)Oc4cc5ccccc5cc43)cc(=O)oc2c1 (stereo not drawn) | -11% (active)
38 | CC(C(=O)O)N1C(N)=NNC1c1ccccc1O (stereo not drawn) | 96.4%
39 | Cc1cc(N2CCOCC2)nc(N(CCNc2ccnc3cc(Cl)ccc23)Cc2ccco2)n1 | 10.6%

Each compound was assayed on SF-268 CNS in the same assay as above. Details: 10 µM unless noted.

Row | SMILES | growth
40 | COc1cc2nc(C(=O)N3CCCCC3)cc(Nc3ccccc3)c2cc1OC | 84.2%
41 | CCCOC(=O)c1ccc([N+](=O)[O-])o1 | 100%
42 | COc1ccccc1S(=O)(=O)Nc1ccc2c3c(cc(-c4ccoc4)nc13)C(=O)N2C | 84.1%
43 | OCc1cnccc1NC12CC3CC(CC(C3)C1)C2 | 98.3%
44 | CC(=O)c1cc2c(c(O)c1C)C(=O)C(=O)c1c(O)cccc1-2 | -45.8% (active)
45 | Cc1ccc2oc(=O)cc(C3C(C#N)=C(N)Oc4c3ccc3ccccc43)c2c1 (stereo not drawn) | 82.7%
46 | COc1ccc(-c2coc3c(CO)c(O)ccc3c2=O)cc1 | 22.2%
47 | CCOc1ccccc1C(=O)N1CCN(c2cc(Cl)cc(Cl)c2)CC1 | 30%
48 | CCCCNC(=O)Oc1ccc(/C(=C(/CC)Cc2ccccc2)c2ccc(OCCCN(C)C)cc2)cc1 | 77.8%
49 | C=C1C(=O)O[C@H]2[C@H]1CC/C(COC(=O)c1ccc(C#N)cc1)=C\CC[C@@]1(C)O[C@@H]21 | 56.8%
50 | O=C(Nc1ccc(F)cc1)Nc1ccc(Br)c(C(F)(F)F)c1 | 22%
51 | CCn1c(SC)nnc1-c1cc2c([nH]c3ccccc32)c(-c2cccc(O)c2)n1 | 32.4%
52 | COc1ccccc1S(=O)(=O)Nc1ccc2c3c(cc(-c4cnn(C5CC5)c4)nc13)C(=O)N2C | 84.3%
53 | Nc1nc(Nc2ccc(OCc3cccc(F)c3)cc2)c2c(n1)[nH]c1ccc(O)cc12 | -14.7% (active)
54 | CCn1c(SCC(=O)c2ccc(Br)cc2)nnc1-c1cc2c([nH]c3ccccc32)c(-c2cccc(O)c2)n1 | 72.5%
55 | O=C(Cn1c2ccccc2c2ccncc21)N/N=C/c1c[nH]c2ccccc12 | 71.4%
56 | CC(=O)c1cc2c(N)c(C(=O)Nc3cccc(Cl)c3)sc2nc1C | 93.2%
57 | S=c1[nH]nc(Cn2c3ccccc3c3ccncc32)o1 | 103%
58 | COc1ccccc1S(=O)(=O)Nc1ccc2c3c(cc(-c4cnn(C)c4)nc13)C(=O)N2C | 59.8%
59 | CCNC(=O)Oc1ccc(/C(=C(/CC)Cc2ccccc2)c2ccc(OCCN3CCOCC3)cc2)cc1 | 43.7%

Row | SMILES | growth
60 | COc1ccc(-c2cc3ccc(N(C)C)cc3nc2N)c(F)c1 | 56.5%
61 | C=C1C(=O)O[C@H]2[C@H]1CC/C(COC(=O)c1ccc(Br)cc1)=C\CC[C@@]1(C)O[C@@H]21 | 24.6%
62 | CC(=O)O[C@@H]1[C@@H](OC(C)=O)[C@H](OC(C)=O)CO[C@H]1Nc1cccc2ccccc12 | 83.1%
63 | COc1ccc(C2CC(c3cc(Cl)c(C)cc3OC)=NN2c2ccc(S(N)(=O)=O)cc2)cc1OC (stereo not drawn) | 90.1%
64 | C=C1C(=O)O[C@H]2[C@H]1CC/C(COC(=O)c1cc(OC)c(OC)c(OC)c1)=C\CC[C@@]1(C)O[C@@H]21 | 16.5%
65 | O=C(CNc1cccnc1)Nc1ccc(C(=O)/C=C/c2ccc(Cl)cc2)cc1 | 91.4%
66 | C/C(=N/NC(=O)Cn1c2ccccc2c2ccncc21)c1cccs1 | 95.5%
67 | COc1ccc(/C=N/C2=NNC(C)(c3ccccc3O)N2C(Cc2c[nH]c3ccccc23)C(=O)O)cc1 (stereo not drawn) | 40.2%
68 | O=C(Nc1ccc(Cl)c(Cl)c1)Nc1ccc(Cl)c([N+](=O)[O-])c1 | 14.1%
69 | COc1ccc(C(=O)Cn2cnc3c(Nc4cc(C(=O)Nc5ccc(N6CCN(CCO)CC6)cc5)ccc4C)ncnc32)cc1 | 98.6%
70 | O=[N+]([O-])c1ccc(NS(=O)(=O)c2ccccc2)c2ccccc12 | 42.3%
71 | FC(F)(F)c1cn(CCN2CCOCC2)c2ncnc(Cl)c12 | 67.5%
72 | CN1C(=O)C2(SCC(C(=O)NCC(=O)OC(C)(C)C)N2C(=O)C2CCCCC2)c2ccccc21 (stereo not drawn) | 96.7%
73 | C=C1C(=O)O[C@H]2[C@H]1CC/C(COC(=O)c1cccc3ccccc13)=C\CC[C@@]1(C)O[C@@H]21 | -66.4% (active)
74 | C=C1C(=O)O[C@H]2[C@H]1CC/C(COC(=O)c1ccc(Cl)nc1)=C\CC[C@@]1(C)O[C@@H]21 | 56.9%
75 | CCOc1cccc(Nc2nc(N)nc3[nH]c4ccc(O)cc4c23)c1 | 44.6%
76 | Cc1ccc2c(C3C(C#N)=C(N)Oc4cc5ccccc5cc43)cc(=O)oc2c1 (stereo not drawn) | 54.6%
77 | CC(C(=O)O)N1C(N)=NNC1c1ccccc1O (stereo not drawn) | 84%
78 | Cc1cc(N2CCOCC2)nc(N(CCNc2ccnc3cc(Cl)ccc23)Cc2ccco2)n1 | 71.8%
